According to PubChem BioAssay (NCATS):
Values without a mark were called inactive. Calls come from the whole dose curve; as a rule, active = well fitted inhibition curve with a large enough effect; inconclusive = small, poorly fitted or top-dose-only effect; inactive = no such curve, though single readings can be large or run the other way.

Assay: qHTS assay for measurement of the activity of small molecule inhibitors on Zika virus induced Caspase-3 activity in human astrocytoma cells (AID 1224859)
Details: SNB-19 ZIKV-induced caspase-3/7, luminescence, 6 h; series mostly up to 45.7 µM; activity change, negative = inhibition: at the top concentration
From the text: National Center for Advancing Translational Sciences [NCATS]
Johns Hopkins University School of Medicine
Increase in the Caspase-3 activity indicates an activation of apoptosis cell death pathway caused by Zika virus infection in certain types of neuronal cells including human neural progenitor cells (hNPCs), astrocytes, and astrocytoma cell line (SNB-19). This cell-based caspase-3 activity assay measures the increased caspase-3 activity in the astrocytoma cell line (SNB-19) after a 6-hour Zika virus infection with a luminescence readout. A decrease in the luminescence signal in this assay by small molecule treatment indicates an inhibitory effect of that small molecule on the Zika virus induced caspase-3 activity that may correlate with its effect on reduction of Zika virus caused cell death.
The medium for SNB-19 cells is composed of RPMI 1640 (ATCC, Cat.# 30-2001), 10% fetal bovine serum (FBS) (GE healthcare Life Sciences, Cat.# SH30071.03), and 1% Pen/Strep (Gibco, Cat.# 15140-122). A Caspase-Glo 3/7 assay kit (catalog number G8092; Promega, Madison, WI) was used to detect caspase-3 activity induced by Zika virus infection in human cells. The reagent mixture was reconstituted as described in the protocol from the manufacturer. Polystyrene tissue culture treated and PDL coated white plates were obtained from Greiner Bio-One (Monroe, NC). Cells were seeded in 384- or 1536-well assay plates and cultured at 37 C with 5% CO2 for 16 to 20 hours. The typical cell seeding density in the 1536-well plate assay is 250 cells/well in 3ul medium for SNB-19 cells in tissue culture treated plates. Compounds were added to cells and incubated for one hour before addition of ZIKV solution to cells (2 FFU/cell). After incubation at 37 C with 5% CO2 for 6 hours, the reagent mixture of Caspase-Glo 3/7 assay kit was added to each well, followed by incubation at room temperature for 30 minutes. The luminescence intensity of the assay plates was measured using a ViewLux plate reader (PerkinElmer). Data were normalized by using the cell-containing wells without ZIKV as a negative control (0% induction of caspase 3/7 activity) and wells containing ZIKV infected cells (Caspase-3 activity induced) as a positive control (100% induction of caspase 3 activity). The percentage inhibitions of the increased Caspase-3 activity by small molecule inhibitors were then calculated.

Row | SMILES | activity change, negative = inhibition
1 | O=C(O)CCCCCC(=O)NN=C1CCCC1 | -0.861%
2 | Oc1cc2c(cc1O)C1c3ccc(O)c(O)c3OCC1(O)C2 (stereo not given) | 0.0679%
3 | C=CC(=O)N1CCc2ccc(-n3c(=O)ccc4cnc5ccc(-c6cnn(C)c6)cc5c43)cc21 | 27.4%
4 | CCc1cnn2c(NCc3ccc[n+]([O-])c3)cc(N3CCCC[C@@H]3CCO)nc12 | 46.4%
5 | COC(=O)C=CC(=O)OC | 86%
6 | CCCNC(=O)[C@H]1O[C@H]1C(=O)N[C@H](C(=O)N1CCC[C@@H]1C(=O)OC)C(C)CC (stereo not given in full) | 0.0169%
7 | Cc1ccccc1C(=O)Nc1ccc(C(=O)N2CCCC(O)c3cc(Cl)ccc32)c(C)c1 (stereo not given) | 42.3%
8 | OC[C@H]1OC(O)C[C@@H](O)[C@H]1O (stereo not given in full) | -0.0875%
9 | OCCN1C[C@H](O)[C@@H](O)[C@H](O)[C@@H]1CO | 4.9%
10 | CCN(CC)Cc1ccc2cc(COC(=O)Nc3ccc(C(=O)NO)cc3)ccc2c1 | 66.3%
11 | Cc1coc2c1C(=O)C(=O)c1c-2ccc2c(C)cccc12 | 3.08%
12 | CS[C@H]1SC[C@@H]2C(=O)N(C)[C@H](C(C)C)C(=O)OC[C@H](NC(=O)c3cnc4ccccc4n3)C(=O)N[C@H](C)C(=O)N(C)[C@@H]1C(=O)N(C)[C@H](C(C)C)C(=O)OC[C@H](NC(=O)c1cnc3ccccc3n1)C(=O)N[C@H](C)C(=O)N2C | 65%
13 | CC(C)c1cnn2c(NCc3ccccc3)cc(NCCCCCCN)nc12 | 23.2%
14 | N#CC(=C(O)c1ccc(Cl)cc1Cl)c1nc2cc(Cl)ccc2c(=O)[nH]1 | -21.9%
15 | COc1cc(OC)c(NC(=O)Nc2cc(C)on2)cc1Cl | 26%
16 | CC[C@H]1OC(=O)[C@H](C)[C@@H](O[C@H]2C[C@@](C)(OC)[C@@H](O)[C@H](C)O2)[C@H](C)[C@@H](O[C@@H]2O[C@@H](C)C[C@H](N(C)C)[C@@H]2O)[C@](C)(O)C[C@@H](C)C(=O)[C@H](C)[C@@H](O)[C@]1(C)O | 25.9%
17 | Cc1cnc(Nc2ccc(CN3CCOCC3)cc2)nc1Nc1cccc(S(=O)(=O)NC(C)(C)C)c1 | 92.6%
18 | Nc1ncn([C@@H]2O[C@H](CO)[C@@H](O)[C@@H]2O)c(=O)n1 | -0.953%
19 | CC(=O)ON=C1C(c2c(O)[nH]c3cc(Br)ccc23)=Nc2ccccc21 | 9.65%
20 | CN[C@H](CC(C)C)C(=O)N[C@H]1C(=O)N[C@@H](CC(N)=O)C(=O)N[C@@H]2C(=O)N[C@H]3C(=O)N[C@H](C(=O)N[C@H](C(=O)O)c4cc(O)cc(O)c4-c4cc3ccc4O)[C@H](O)c3ccc(c(Cl)c3)Oc3cc2cc(c3O[C@@H]2O[C@H](CO)[C@@H](O)[C@H](O)[C@@H]2O[C@H]2C[C@](C)(N)[C@H](O)[C@H](C)O2)Oc2ccc(cc2Cl)[C@H]1O | 28.2%

Row | SMILES | activity change, negative = inhibition
21 | C[C@@H](NCc1cc2ccccc2[nH]1)c1cccc2ccccc12 | -15.7%
22 | CN(C)CC[C@H](c1ccc(Cl)cc1)c1ccccn1 | -24.5%
23 | CCCCCCCCCCCCCCCC(=O)OC[C@@H](NC(=O)C(Cl)Cl)[C@H](O)c1ccc([N+](=O)[O-])cc1 | -1.51%
24 | C[N+](C)([O-])CCNc1ccc(NCC[N+](C)(C)[O-])c2c1C(=O)c1c(O)ccc(O)c1C2=O | 6.5%
25 | Cn1cnc(=N)c2[nH]cnc21 | 37.4%
26 | CCCCCCCCCCCCc1ccc(S(=O)(=O)Nc2nncs2)cc1 | 15.8%
27 | CO[C@@H]1[C@@H](O)[C@H](O)[C@@H](n2c3c(Cl)cccc3c3c4c(c5c6cccc(Cl)c6[nH]c5c32)C(=O)NC4=O)O[C@@H]1CO | 32.4%
28 | CC[C@H]1OC(=O)[C@H](C)[C@@H](O[C@H]2C[C@@](C)(OC)[C@@H](O)[C@H](C)O2)[C@H](C)[C@@H](O[C@@H]2O[C@H](C)C[C@H](N(C)C)[C@@H]2O)[C@](C)(OC)C[C@@H](C)C(=O)[C@H](C)[C@@H](O)[C@]1(C)O | 8.04%
29 | CS(=O)(=O)N1CCc2c(-c3cnc(N)nc3)nc(N3CCOCC3)nc21 | 53.3%
30 | C=C[C@@H]1CN2CCC1C[C@H]2[C@H](O)c1ccnc2ccc(OC)cc12 (stereo not given in full) | -2.45%
31 | CON=C(C(=O)N[C@@H]1C(=O)N2C(C(=O)O)=C(CSC(=O)c3ccco3)CS[C@H]12)c1csc(N)n1 | -6.59%
32 | CC1(C)O[C@@H]2C[C@H]3[C@@H]4CCC5=CC(=O)C=C[C@]5(C)[C@@H]4[C@@H](O)C[C@]3(C)[C@]2(C(=O)CO)O1 | -0.0925%
33 | C=CC(=O)Nc1cc(NC(=O)c2ccc(C)c(NC(=O)c3ccno3)c2)cc(C(F)(F)F)c1 | -9.48%
34 | C=CCNC1=C2C[C@@H](C)C[C@H](OC)[C@@H](O)[C@@H](C)C=C(C)[C@H](OC(N)=O)[C@@H](OC)C=CC=C(C)C(=O)NC(=CC1=O)C2=O | 16.1%
35 | C[C@H](NC(=O)[C@@H](O)c1cc(F)cc(F)c1)C(=O)N[C@@H]1C(=O)N(C)c2ccccc2-c2ccccc21 | 5.66%
36 | C[C@@]12C(=O)OC(=O)[C@@]1(C)C1CCC2O1 | 17.3%
37 | COC[C@H](NC(=O)c1cnc(C)s1)C(=O)N[C@@H](COC)C(=O)N[C@@H](Cc1ccccc1)C(=O)[C@@]1(C)CO1 | -13.5%
38 | COC1=C2C[C@@H](C)C[C@H](OC)[C@@H](O)[C@@H](C)C=C(C)[C@H](OC(N)=O)[C@@H](OC)C=CC=C(C)C(=O)NC(=CC1=O)C2=O | -3.23%
39 | C=CC1=C(C(=O)O)N2C(=O)[C@@H](NC(=O)C(=NO)c3csc(N)n3)[C@H]2SC1 | 9.08%
40 | CC(C=CC=C(C)C=CC1=C(C)CCCC1(C)C)=CC=CC=C(C)C=CC=C(C)C=CC1=C(C)CCCC1(C)C | 46.5%
